# Results published in PubChem BioAssay (EPA / NIEHS).
# Calls of active or inactive are those of the source. Rule for the calls: active = hit-call score of the fitted dose curve at least 0.9, where 1 is the maximum; inconclusive = response in the unintended direction; inactive = score below 0.9.
# System: rat CYP3A1, gene 25642
# Assay: NVS_ADME_rCYP3A1: NovaScreen (NVS) CYP450-related Enzyme Activity (ADME) Assay for rat CYP3A1 (AID 2283126)
# Experimental: NVS_ADME_rCYP3A1 is a biochemical, single-readout assay that uses extracted gene-proteins in a cell-free assay. Measurements were taken 0.5 hour after chemical dosing in a 96-well plate.NVS_ADME_rCYP3A1 is one of one assay component(s) measured or calculated from the NVS_ADME_rCYP3A1 assay. It is designed to make measurements of enzyme activity, a form of enzyme reporter, as detected with fluorescence intensity signals by Fluorescence technology.Data from the assay component NVS_ADME_rCYP3A1 was analyzed into 1 assay endpoint. This assay endpoint, NVS_ADME_rCYP3A1, was analyzed in the positive analysis fitting direction relative to Acetonitrile as the negative control and baseline of activity. Using a type of enzyme reporter, loss-of-signal activity can be used to understand changes in the enzymatic activity as they relate to the gene Cyp3a23/3a1. Furthermore, this assay endpoint can be referred to as a primary readout, because this assay has produced multiple assay endpoints where this one serves a enzymatic activity function. To generalize the intended target to other relatable targets, this assay endpoint is annotated to the cyp intended target family, where the subfamily is xenobiotic metabolism.
# Binding assays used specific radioligands (tritiated, iodinated) with non-radioactive competitive displacement ligands in agonist or antagonist protocols (as indicated) and various reference compounds and inhibitors to titrate specific binding to receptors and transporters. Most enzyme assays (CYPs, kinases, phosphatases, proteases, HDACs) used recombinant protein and specific substrates (fluorescence mostly, some colorimetric and radioactive) and inhibitors, followed by a biochemical separation of substrate and product. All assays for the biochemical HTS were initially run in duplicate at a single concentration (10 uM for CYP450 assays and 25 uM for all others). Assay-chemical combinations meeting a pre-defined threshold (e.g., 30% inhibition and other criteria defined below) were then run in singleton concentration-response format with maximum concentration of 20 uM for CYPs and 50 uM for all others. Each assay was run with positive and negative controls, and concurrent controls on every plate. The follow-up (secondary) screen tested active chemical-pairs in concentration series, as well as a few additional assays not tested in the primary screen, some selected negative inactives, and several cases re-run in the concentration series for confirmatory purposes.
row,Compound,AC50
1,CCCCOCCOCCOCc1cc2c(cc1CCC)OCO2,5.03 µM (active)
2,CCCCC(CC)CN1C(=O)C2C3C=CC(C3)C2C1=O (stereo not drawn),6.63 µM (active)
3,CN(C)C(=O)Nc1ccc(Cl)c(Cl)c1,5.82 µM (active)
4,S=C([S-])NCCNC(=S)[S-].[Mn+2],7.1 µM (active)
5,C=CCOC(Cn1ccnc1)c1ccc(Cl)cc1Cl (stereo not drawn),0.729 µM (active)
6,CCOC(=O)NCCOc1ccc(Oc2ccccc2)cc1,5.62 µM (active)
7,S=C(S)NCCNC(=S)S.[Mn+2].[S-]C([S-])=NCCN=C([S-])[S-].[Zn+2],10 µM (active)
8,Oc1ccc(C(c2ccc(O)cc2)C(Cl)(Cl)Cl)cc1,2.7 µM (active)
9,N#CSCSc1nc2ccccc2s1,10.1 µM (active)
10,CC(C)(c1ccc(O)cc1)c1ccc(O)cc1,9.88 µM (active)
11,CC(C)(C)[C@@H](O)[C@@H](Cc1ccc(Cl)cc1)n1cncn1,3.44 µM (active)
12,CCN(Cc1c(F)cccc1Cl)c1c([N+](=O)[O-])cc(C(F)(F)F)cc1[N+](=O)[O-],6.19 µM (active)
13,CSC(=O)c1cccc2nnsc12,4.28 µM (active)
